An excerpt weighted towards active compounds, which were near 3.9% of everything screened.
BH1578 lux ind: quorum light induction in luxS cqsA deficient V. cholerae; activation, % at 18.7 µM; V. cholerae BH1578 lux reporter, luminescence, 6 h; actives 0.16% (n = 350,000); in the data active means activation mostly above about 9.7%, no sharp cut-off; inconclusive means no clear call, values can overlap the other calls; inactive means mostly below about 3.7%
Anthrax LF prot: anthrax lethal factor protease inhibition; P15917; multiplex microsphere protease cleavage assay, LF; inhibition, % at 10 µM; actives 0.12% (n = 360,000); AID 588501; further: plate controls were buffer without enzyme for full effect and enzyme alone for no effect
Bead autofluor: counter-screen for toxin protease inhibitors: compound fluorescence; AID 624483; compound autofluorescence counterscreen, microsphere flow cytometry; stronger effect = higher value; actives 3.1% (n = 360,000); fluorescence intensity (test concentration not listed); in the data active means fluorescence intensity above about 16000; inconclusive means no clear call, values can overlap the other calls
MazEF act: MazEF (E. coli) toxin RNase activation. FAM/BHQ RNA-DNA oligo cleavage fluorescence, 5 h. activation, % at 20 µM. actives 0.32% (n = 350,000); in the data active means activation above about 50%
BoNT F protease: inhibitors of Botulinum neurotoxin F light chain protease. AID 588497. inhibition, % at 10 µM. actives 0.22% (n = 360,000). Multiplex microsphere protease cleavage assay, flow cytometry; in the data active means inhibition above about 35%, passing the limit was not always enough; inconclusive means no clear call, values can overlap the other calls; further: plate controls were buffer without enzyme for full effect and enzyme alone for no effect
BoNT A protease: BoNT A light chain protease inhibition. multiplex microsphere protease substrate cleavage, flow cytometry. inhibition, % at 10 µM. actives 0.17% (n = 360,000); further: plate controls were buffer without enzyme for full effect and enzyme alone for no effect
Numbers without * were called inactive; i = inactive; ? = inconclusive; · = no result given. Unless noted, no stated cut-off is given here; in the data, active means inhibition above about 30%; inconclusive means no clear call, values can overlap the other calls; inactive means below that.

SMILES | BH1578 lux ind | Anthrax LF prot | Bead autofluor | MazEF act | BoNT F protease | BoNT A protease
Cc1ccc(NC(=O)CSc2nc(-c3ccco3)cc(C(F)(F)F)n2)cc1C | -2.8 | 0.5 | 17763* | 4.4 | -9.7 | -4.1
O=C(NCc1ccccn1)c1cccc([N+](=O)[O-])c1 | -0.4 | 1.5 | 24684* | -7.9 | -2.9 | -1.8
CC(C)c1ccc(/C=C2\CC/C(=C\C=N\N(C)C)C2=O)cc1 | i | -10.0 | 8046 | -8.9 | 0.4 | 0.0
O=C(COC(=O)CCC1CCCC1)Nc1ccc(Cl)cn1 | -5.9 | -0.7 | 17161* | 9.6 | -1.1 | -1.1
Cc1ccc(-c2nnn(CC(=O)N3CCCCC3)n2)o1 | i | -5.6 | 3284 | 1.0 | -10.0 | -0.5
Cc1ccc(Oc2ccccc2/C=C2\SC(=O)N(C)C2=O)cc1 | i | 1.4 | 21464* | -6.4 | 3.9 | 3.2
O=C(CN(Cc1ccccc1)S(=O)(=O)c1ccc(Br)cc1)NCc1ccco1 | -0.2 | -6.8 | 23735* | -2.9 | -9.1 | -5.0
CCN1CCN(C(c2cccs2)C(C)NC(=O)c2cccc(OC)c2)CC1 (stereo not given) | -1.3 | -9.4 | 5537 | 1.3 | -10.9 | -0.7
Nc1[nH]c(C(=O)c2ccccc2)c(-c2ccc(Cl)cc2Cl)c1C(=O)NCCc1c[nH]c2ccccc12 | · | -0.3 | 5730 | · | 0.2 | 0.5
Cc1cccc(NS(=O)(=O)c2ccc(Br)s2)n1 | -0.2 | 0.6 | 19822* | 2.8 | 1.1 | 1.5
Cc1ccc(Nc2nnc(SCC(=O)Nc3cccnc3Cl)s2)cc1C | -0.2 | 8.5 | 1929 | 2.0 | 9.7 | 1.2
COc1ccccc1CCNC(=O)CSc1nnc2ccc(-c3ccncc3)nn12 | i | 6.0 | 4245 | -5.6 | 3.0 | 0.1
CC(Oc1ccccc1F)C(=O)NNC(=O)Cc1ccc(S(=O)(=O)N2CCOCC2)s1 (stereo not given) | i | 108.8* | 6061 | 1.5 | 86.4* | 99.7*
Cc1ccc(OCCn2cc(/C=C(\C#N)C(=O)NCC3CCCO3)c3ccccc32)cc1C (stereo not given) | i | -1.6 | 2577 | 114.2* | -5.5 | 0.0
CCNC(=O)CC1SC(=Nc2cccc(Cl)c2C)N(C)C1=O (stereo not given) | 6.6 | -2.0 | 16300* | -8.5 | -0.9 | 0.6
CCOC(=O)CN1C=C(c2ccc3ccccc3n2)C(C[N+](=O)[O-])c2ccccc21 (stereo not given) | -1.0 | -3.8 | 7947 | 233.1* | 5.5 | 2.2
CCCCC(=O)c1ccc(OC(=O)c2ccc([N+](=O)[O-])cc2)cc1 | i | -4.0 | 3823 | -1.3 | 2.1 | 0.0
O=c1c2ccccc2nc(-c2ccccc2)n1CCCN1CCOCC1 | i | -3.4 | 16595* | 1.7 | -5.1 | -1.5
Cc1[nH]c(=S)c(C#N)c2c1CCCC2 | -0.4 | 2.8 | 3389 | -1.6 | 4.4 | 0.9
COc1ccc(S(=O)(=O)NN=C2CCCC2)cc1 | 0.7 | -1.1 | 20396* | -5.9 | 0.1 | -1.0
CC1CCC(NC(=O)c2cc(C3CC3)nn2-c2ccccc2)CC1 (stereo not given) | i | 1.0 | 4075 | 2.9 | -0.4 | -0.1
O=C(c1c(F)cccc1F)N1CCCC(c2nc(-c3ccc(Cl)cc3)no2)C1 (stereo not given) | i | -6.8 | 3848 | 0.5 | ? | 3.8
COc1ccc(OC)c(N(CC(=O)N2CCCCC2)S(=O)(=O)c2ccc(OC)c(OC)c2)c1 | -0.3 | -0.6 | 3503 | 5.1 | -1.6 | -0.8
O=C(Nc1ccc(Cl)cn1)Nc1ccc(Cl)cn1 | -0.2 | -2.3 | 2139 | -19.4 | -3.5 | 0.1
CC(C)c1ccc(CN2CCC(n3nccc3NC(=O)C3CCCC3)CC2)cc1 | -3.1 | -4.0 | 3965 | -0.1 | -7.4 | -0.5
SMILES | BH1578 lux ind | Anthrax LF prot | Bead autofluor | MazEF act | BoNT F protease | BoNT A protease
CC1=CCC(C(=O)O)(C(=O)N/N=C/c2cccs2)C(c2ccc([N+](=O)[O-])cc2)C1 (stereo not given) | -0.1 | -5.2 | 21132* | -1.1 | 4.2 | 2.8
Cc1[nH]c(=O)c(C#N)c2c1CCCC2 | i | -2.3 | 22068* | 5.8 | 3.6 | 4.0
O=C(NCCc1ccccc1)C(c1ccccc1)N(C(=O)c1csnn1)C1CC1 (stereo not given) | i | -7.4 | 3597 | -2.1 | -3.2 | 0.1
CC1(C)N(OCc2ccccc2)C(=O)C(=O)N(OCc2ccccc2)C1(C)C | -1.8 | -12.7 | 20720* | 0.3 | 7.7 | ?
O=C(NC1CCC1)C1CCC(=O)N(Cc2ccccc2F)C1 (stereo not given) | -0.3 | -0.8 | 5126 | 1.8 | 0.1 | 2.5
CCOc1ccc(OCC(=O)OC(C)C(=O)NC2CCCC2)cc1 (stereo not given) | -0.5 | 3.2 | 3662 | 3.2 | 2.9 | 0.2
C/C(CC(=O)NCc1ccco1)=N\NC(=O)Cc1ccc(-c2ccccc2)cc1 | -0.2 | 0.5 | 2537 | 79.0* | 30.6 | 2.6
N#Cc1c(OCC(=O)c2ccccc2)nc2c(c1-c1ccco1)CCc1ccccc1-2 | i | -14.5 | 18221* | -3.5 | 7.0 | 5.1
COC(=O)c1ccc(NC(=O)CSc2nnc(-c3ccccc3)n2C)cc1 | -0.7 | 0.7 | 4571 | -3.6 | 3.4 | -0.5
O=C(CCn1c(=S)[nH]c2ccccc2c1=O)NCC1CCCO1 (stereo not given) | -2.6 | -0.9 | 21058* | -8.7 | 5.0 | 5.0
CC(C)(C)OC(=O)NCc1ccc(CNC(=O)c2nc[nH]c2C(=O)N2CCN(c3ccccc3)CC2)cc1 | 1.6 | -5.5 | 2963 | -1.9 | -8.1 | -0.3
COc1ccc(S(=O)(=O)N(CC(=O)NCc2ccccn2)Cc2ccccc2)cc1 | -0.2 | 10.0 | 2964 | 10.2 | 11.8 | -0.3
COCCn1nnnc1C(C(C)C)N(Cc1ccccc1)Cc1cc2cc(OC)ccc2[nH]c1=O (stereo not given) | i | 7.5 | 5669 | 3.0 | 3.5 | 1.1
CCC(C)[C@H](NC(=O)NC1CC1)C(=O)O (stereo not given in full) | -0.7 | -2.2 | 23360* | 3.1 | -0.1 | ?
c1ccc(CNn2nnnc2-c2ccccc2)cc1 | i | 0.7 | 19323* | 0.3 | 0.5 | 0.8
COc1ccccc1N1CCN(Cc2cc3c(cc2Br)OCCO3)CC1 | -0.4 | -2.2 | 5550 | -7.0 | 5.1 | 0.5
COCCNC(=O)c1cc(Br)ccc1Cl | i | 2.7 | 8837 | -3.3 | -1.7 | 0.6
CC(C)COc1ccc(-c2nnc(-c3ccncc3)o2)cc1 | i | -2.5 | 17655* | 5.3 | -10.9 | -4.1
C[C@@H]1O[C@@H]1P(=O)(O)O | -0.6 | -3.4 | 4957 | 8.8 | -12.4 | -1.4
Cc1noc(C)c1CSc1nnc(-c2cc(Cl)ccc2Cl)n1N | -0.3 | -6.0 | 10362 | -5.8 | 0.4 | 0.3
Cc1ccc(CNC(=O)Cc2ccc(-c3ccccc3)cc2)cc1 | i | -2.7 | 25102* | 8.2 | -5.3 | -4.2
Cc1ccc(S(=O)(=O)Nn2c(O)c(C=C3N=c4ccccc4=N3)sc2=S)cc1 | 0.3 | 6.3 | 5052 | -17.3 | -4.7 | 8.5
COCC(C)NC(C(=O)Nc1ccc(C)c(Cl)c1)c1ccccc1 (stereo not given) | i | -3.1 | 21763* | 1.9 | 0.7 | ?
COC(=O)CNC(=O)COc1ccccc1 | -6.2 | 1.5 | 2518 | -5.6 | 1.3 | 0.0
COc1ccc(C(=O)NN)cc1COc1ccc(Br)cc1 | 3.2 | 0.4 | 19591* | -0.6 | -4.4 | 0.0
Cn1c(N)c(C(=O)Nc2ccc3ccccc3c2)sc1=S | 0.3 | -1.1 | 21788* | 11.3 | 2.3 | ?
